HTR5A inv ag: inverse agonist of human HTR5A in OPRM1-OPRD1 counter-screen; P47898; HTR5A cell line, luminescence, inverse agonism; inhibition, % at 9.3 µM; 0.083% of 340,000 active; in the data active = inhibition mostly above about 23%, no sharp cut-off; inactive = mostly below about 18%;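 note: 0% = cells with DMSO and 100% = no-cell wells with DMSO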
HTR5A ag ctr: counter-screen for OPRM1-OPRD1 agonists: human HTR5A agonism | P47898 | HTR5A agonist assay, luminescence, cell-based | activation, % at 9.3 µM | 0.61% of 340,000 active | AID 504692; in the data active = activation mostly above about 9.5%, no sharp cut-off; inactive = mostly below about 7.6%;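 note: 0% = cells with vehicle only and 100% = reference agonist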
OPRM1-OPRD1 inv: inverse agonists of human mu-delta opioid receptor heterodimerization; cell-based MOR-DOR heterodimer luminescence, inverse agonism; inhibition, % at 9.3 µM; 0.21% of 340,000 active; AID 504357; in the data active = inhibition above about 22%, passing the limit was not always enough;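 note: 0% = cells with DMSO and 100% = wells without cells with DMSO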
Target sequence (P35372 whole entry, looked up): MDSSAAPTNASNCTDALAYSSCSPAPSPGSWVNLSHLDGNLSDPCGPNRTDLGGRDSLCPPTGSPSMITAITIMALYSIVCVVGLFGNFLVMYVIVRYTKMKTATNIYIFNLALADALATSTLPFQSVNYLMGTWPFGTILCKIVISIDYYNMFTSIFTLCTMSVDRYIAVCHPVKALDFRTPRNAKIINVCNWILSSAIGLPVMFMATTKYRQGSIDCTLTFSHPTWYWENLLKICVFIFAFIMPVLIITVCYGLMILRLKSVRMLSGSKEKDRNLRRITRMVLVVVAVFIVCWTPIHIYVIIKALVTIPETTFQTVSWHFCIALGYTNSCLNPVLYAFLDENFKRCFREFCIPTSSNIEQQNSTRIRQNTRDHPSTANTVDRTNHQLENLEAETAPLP
Target sequence (P41143 whole entry, looked up): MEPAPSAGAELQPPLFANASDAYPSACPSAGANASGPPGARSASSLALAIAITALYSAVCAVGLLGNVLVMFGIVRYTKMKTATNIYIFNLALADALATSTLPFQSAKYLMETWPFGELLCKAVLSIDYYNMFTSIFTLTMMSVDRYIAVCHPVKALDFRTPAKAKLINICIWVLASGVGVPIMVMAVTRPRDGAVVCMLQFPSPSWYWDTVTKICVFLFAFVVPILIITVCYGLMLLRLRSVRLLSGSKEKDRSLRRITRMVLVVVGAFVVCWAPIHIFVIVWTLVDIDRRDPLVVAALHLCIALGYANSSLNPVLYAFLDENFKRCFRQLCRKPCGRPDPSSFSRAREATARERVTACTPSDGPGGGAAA
MOR-DOR ag: agonists of human mu-delta opioid receptor heterodimerization. P35372+P41143. cells, OPRM1-OPRD1 heterodimerization, luminescence. activation, % at 9.3 µM. 0.3% of 340,000 active;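 note: 0% = vehicle-treated cells and 100% = reference agonist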
MOR-DOR ag conf: confirmation of human OPRM1-OPRD1 heterodimerization agonists; shares compounds with MOR-DOR ag; AID 504904; cells, MOR-DOR heterodimerization, luminescence complementation; activation, % at 9.3 µM; 45% of 830 active;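 note: 0% = vehicle-treated cells and 100% = reference agonist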
HTR5A ag ctr2: activates human HTR5A in OPRM1-OPRD1 agonist counter-screen. shares compounds with MOR-DOR ag. HTR5A agonist counterscreen, cell luminescence. activation, % at 9.3 µM. 8% of 830 active. AID 504905; in the data active = activation above about 17%;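 note: 0% = vehicle-treated cells and 100% = reference agonist response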
* hit, by the source's call. Compounds with a hit are over-represented: about 1.1% of the library has one in this group of screens. Cut-off read from the data, not from the text of the source, unless noted: active = activation above about 18%; inactive = the rest.

Screening COc1ccc(-c2cc(C(F)F)n3ncc(C(=O)Nc4cccc(S(=O)(=O)N5CCOCC5)c4)c3n2)cc1 returned HTR5A inv ag 7, HTR5A ag ctr 0, OPRM1-OPRD1 inv 18 and MOR-DOR ag -4.
For O=C1C=C(c2c(O)ccc3ccccc23)c2ccccc2C1=O the results were HTR5A inv ag -39, HTR5A ag ctr 10, OPRM1-OPRD1 inv -280, MOR-DOR ag 54*, MOR-DOR ag conf 47* and HTR5A ag ctr2 14.
For Cc1cc(Cl)ccc1NNC(=O)CCc1ccccc1 the results were HTR5A inv ag -1, HTR5A ag ctr 1, OPRM1-OPRD1 inv 8 and MOR-DOR ag -2.
`Cc1cc(C)cc(Oc2coc3cc(OC(=O)c4cccnc4)ccc3c2=O)c1` gave HTR5A inv ag 13, HTR5A ag ctr -4, OPRM1-OPRD1 inv -118, MOR-DOR ag 22*, MOR-DOR ag conf 2 and HTR5A ag ctr2 0.
`Cc1ccc2sc(N(CCCN(C)C)C(=O)c3ccc(S(=O)(=O)N4CCc5ccccc5C4)cc3)nc2c1C` gave HTR5A inv ag -11, HTR5A ag ctr -5, OPRM1-OPRD1 inv -136, MOR-DOR ag 21*, MOR-DOR ag conf 0 and HTR5A ag ctr2 1.
`COC(=O)C1=C(C)N(Cc2ccccc2)C(=NCc2ccc(OC)cc2)N[C@H]1c1cccc(F)c1` gave HTR5A inv ag -15, HTR5A ag ctr 6, OPRM1-OPRD1 inv -26 and MOR-DOR ag 4.
Cc1ccc(NC(=O)c2cc(S(=O)(=O)N3CCCCC3)c[nH]2)cc1F was read as HTR5A inv ag -23, HTR5A ag ctr 9, OPRM1-OPRD1 inv -15 and MOR-DOR ag 3.
`CC(=O)N(C)c1ccc(NC(=S)Nc2ccccc2)cc1` gave HTR5A inv ag 2, HTR5A ag ctr -1, OPRM1-OPRD1 inv 6 and MOR-DOR ag -1.
For Cc1ccc2c(NC(=O)c3ccco3)cccc2n1 the results were HTR5A inv ag 2, HTR5A ag ctr 4, OPRM1-OPRD1 inv 11 and MOR-DOR ag -2.
Screening O=C(Nc1cccc(-c2cnc3ccccc3n2)c1)c1ccccc1 returned HTR5A inv ag 2, HTR5A ag ctr -1, OPRM1-OPRD1 inv 14 and MOR-DOR ag -3.
For Cc1cccc(CCN2C(Nc3ccccc3)=NC[C@@H]2CC(C)C)c1 the results were HTR5A inv ag 9, HTR5A ag ctr 9, OPRM1-OPRD1 inv -173, MOR-DOR ag 38*, MOR-DOR ag conf 0 and HTR5A ag ctr2 -2.
`CCc1cccc(CC)c1NC(=S)NCC(c1cccnc1)N(C)C` (centres undefined) gave HTR5A inv ag 14, HTR5A ag ctr -2, OPRM1-OPRD1 inv inactive, MOR-DOR ag 150*, MOR-DOR ag conf -2 and HTR5A ag ctr2 0.
For N#Cc1cccnc1N1CCN(C(=O)c2cccs2)CC1 the results were HTR5A inv ag 3, HTR5A ag ctr -1, OPRM1-OPRD1 inv 21 and MOR-DOR ag -5.
Screening CCOC(=O)c1ccc(NC(=S)NC(=O)C2CCCC2)cc1 returned HTR5A inv ag 0, HTR5A ag ctr 0, OPRM1-OPRD1 inv -8 and MOR-DOR ag 1.
Cc1sc2nc(CSC(C)C(=O)NC3(C#N)CCCCC3)[nH]c(=O)c2c1C (centres undefined) was read as HTR5A inv ag 5, HTR5A ag ctr 2, OPRM1-OPRD1 inv 9 and MOR-DOR ag -1.
CSc1ccc(C(=O)NCC(c2ccco2)N(C)C)cc1[N+](=O)[O-] (centres undefined) was read as HTR5A inv ag -17, HTR5A ag ctr 6, OPRM1-OPRD1 inv inactive, MOR-DOR ag 251*, MOR-DOR ag conf 242* and HTR5A ag ctr2 1.
`Cc1ccc2c(C)c(C(=O)N(Cc3ccccc3)C3CCS(=O)(=O)C3)oc2c1` (centres undefined) gave HTR5A inv ag -7, HTR5A ag ctr 3, OPRM1-OPRD1 inv -195, MOR-DOR ag 35*, MOR-DOR ag conf -4 and HTR5A ag ctr2 -2.
COc1ccccc1CC(=O)N1CCN(S(=O)(=O)c2ccccc2F)CC1 was read as HTR5A inv ag -23, HTR5A ag ctr 6, OPRM1-OPRD1 inv 9 and MOR-DOR ag -2.
CCOC(=O)C1(CC2CC2)CCN(Cc2cn(C)c3ccccc23)CC1 was read as HTR5A inv ag 17, HTR5A ag ctr -5, OPRM1-OPRD1 inv -125, MOR-DOR ag 18*, MOR-DOR ag conf -3 and HTR5A ag ctr2 -6.
For COc1ccc2c(CC(=O)Nc3ccc(OC)c(NS(=O)(=O)c4ccc(F)cc4)c3)coc2c1 the results were HTR5A inv ag -9, HTR5A ag ctr 3, OPRM1-OPRD1 inv -118, MOR-DOR ag 19*, MOR-DOR ag conf 6 and HTR5A ag ctr2 1.
For COC(=O)c1ccccc1NC(=O)COC(=O)/C=C/c1ccco1 the results were HTR5A inv ag 9, HTR5A ag ctr -1, OPRM1-OPRD1 inv -97, MOR-DOR ag 21*, MOR-DOR ag conf 6 and HTR5A ag ctr2 2.
OC(CN1CCN(C(c2ccccc2)c2ccccc2)CC1)c1ccccc1 (centres undefined) was read as HTR5A inv ag 11, HTR5A ag ctr -3, OPRM1-OPRD1 inv -92, MOR-DOR ag 19*, MOR-DOR ag conf 33* and HTR5A ag ctr2 5.
`CNC[C@H](CC1CCCCC1)NC[C@H](Cc1ccccc1)NCCC12CC3CC(CC(C3)C1)C2` gave HTR5A inv ag -60, HTR5A ag ctr 0, OPRM1-OPRD1 inv inactive, MOR-DOR ag 95*, MOR-DOR ag conf 164* and HTR5A ag ctr2 39*.
`OCC[C@@H]1C[C@@H](O)[C@H](O)[C@]2(OCCc3ccccc32)O1` gave HTR5A inv ag 0, HTR5A ag ctr -1, OPRM1-OPRD1 inv 12 and MOR-DOR ag -2.
Screening O=S(=O)(NC1CC1)c1ccc(S(=O)(=O)N2CCCC3(CCCCC3)C2)cc1 returned HTR5A inv ag -22, HTR5A ag ctr 6, OPRM1-OPRD1 inv -227, MOR-DOR ag 40*, MOR-DOR ag conf 32* and HTR5A ag ctr2 2.
COc1ccc(S(=O)(=O)N2CCOCC2)cc1NC(=O)COC(=O)CC1CC2CCC1C2 (centres undefined) was read as HTR5A inv ag -9, HTR5A ag ctr 2, OPRM1-OPRD1 inv 3 and MOR-DOR ag -1.
CN(C)C(CNC(=S)Nc1ccc(Cl)cc1)c1cccnc1 (centres undefined) was read as HTR5A inv ag 3, HTR5A ag ctr 0, OPRM1-OPRD1 inv inactive, MOR-DOR ag 264*, MOR-DOR ag conf -1 and HTR5A ag ctr2 -1.
CN(C)C(CNC(=O)c1cccc(S(=O)(=O)N(C)C)c1)c1ccccc1 (centres undefined) was read as HTR5A inv ag -15, HTR5A ag ctr 4, OPRM1-OPRD1 inv -178, MOR-DOR ag 33*, MOR-DOR ag conf 2 and HTR5A ag ctr2 26*.

Compound activity from PubChem BioAssay.
